# PubChem BioAssay AID901 (National Center for Advancing Translational Sciences (NCATS), 2007)
# Among all 120,000 compounds or so, fewer than 10 were called active. Inconclusive results (about 4%) are left out. The call rests on the fitted dose curve; in most records, active means well fitted curve in the direction sought with a large enough effect in the signal ratio (not every such curve was filed as active); inconclusive means small, poorly fitted or top-dose-only effect, or a change in a side signal; inactive means no such curve, though single readings can be large or run the other way; the % refers to the signal ratio. Only a sample is shown.
# Biological target: Inositol monophosphatase 1 (Rattus norvegicus) (UniProt P97697)
# Assay: qHTS Assay for Identifying the Cell-Membrane Permeable IMPase Inhibitors;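 further: higher means more IMPase inhibition seen as more IP1 and lower FRET ratio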
# Conditions: CHO-M1 cells, HTRF TR-FRET ratio; series mostly up to 46.1 µM
# Source text: NCGC IMPase Assay Overview
# Lithium has been widely used for the treatment of bipolar disorder. But lithium has a narrow therapeutic index and it can cause side effects such as thirst, weight gain, tremor, polyuria and memory problems. Although the mechanism for lithium action in treatment of bipolar disorder is still not fully understood, inhibition of inositol monophosphatase (IMPase) and the subsequent depletion of the inositol pool in living cells have been implicated as the primary therapeutic benefit of lithium therapy. Therefore, a selective IMPase inhibitor with reduced side effects might be a good drug candidate to replace lithium for the treatment of bipolar disorder. Several IMPase inhibitors have been discovered previously. However, they are not suitable for therapeutic use because of their poor cell membrane penetrability or oral bioavailability; the development of new cell-permeable IMPase inhibitors is needed.
# IMPase catalyzes the hydrolysis of inositol-1-phosphate (IP1) to release free inositol. Binding of an agonist to a Gq coupled GPCR results in the activation of PLC, which hydrolyzes the PIP2 to form inositol-1,4,5-trisphosphate (IP3) and diacyl glycerol (DAG). While DAG activates protein kinase C (PKC), IP3 triggers the elevation of intracellular free Ca2+. The IP3 is very rapidly inactivated by hydrolysis to IP2, IP1 and then inositol by a series of enzymes including IMPase. Free inositols are used for synthesis of PI and thus start another inositol cycle.
# To identify new cell-permeable IMPase inhibitors, we developed a cell-based IMPase assay in which the cytosolic IP1 is measured by a time-resolved fluorescence resonance energy transfer (TR-FRET) assay. In this assay, an IP1 specific antibody is used to detect the labeled IP1 tracer. When the cell lysate contains the elevated IP1 due to the inhibition of IMPase, the TR-FRET between the labeled antibody and IP1 tracer is disrupted resulting in a reduction in the total signal. Since the TR-FRET is used, this cell-based assay is a homogenous assay without cell wash and medium change that is suitable for assay miniaturization and HTS.
# NCGC IMPase Assay Protocol Summary
# A Chinese hamster ovary (CHO) cell line stably expressing the M1 receptor (CHO-M1) was obtained from ATCC and maintained in F-12 Kaighn's media (Invitrogen, Carlsbad, CA, 21127) supplemented with 10 % FBS, 100 units/ml penicillin, 100 ug/ml streptomycin and 250 ug/ml geneticin at 37C, 5% CO2 in a humidified atmosphere. Before the assay, aliquots of cells were frozen and stored at -135C. The assay was performed in 1536-well format. Data are reported for both the ratio of the two emission wavelengths, and also for the component 'donor' channel, Em2=620. […] AC50 values were determined from concentration-response data modeled with the standard Hill equation.
# IMPase 1536-well assay protocol:
# (1) Plate 4 ul/well (2000 cells) of cell suspension from frozen CHO-M1 Cells in white, tissue culture treated 1536-well plates that are cultured at 37C, 5 % CO2 for 16 to 30 hours.
# (2) Add 23 nl/well of compound in DMSO solution. The final titration for each compound was between 0.6 nM and 46 uM.
# (3) Add 1 ul of carbachol (50 uM in stimulation buffer containing10mM HEPES, 1mM CaCl2, 0.5 mM MgCl2, 4.2 mM KCl, 146 mM NaCl, 5.5 mM glucose, 50mM LiCl, pH 7.4.
# (4) Incubation at 37C, 5 % CO2 for 30 min.
# (5) Add 1 ul/well of d2-conjugated IP1 (d2-IP1) and 1 ul/well of Eu+ cryptate conjugated anti-IP1 antibody (Eu+-Ab) prepared in the cell lysis buffer, both from the IP-One kit (Cisbio, MA).
# (6) Incubate at room temperature for 10 minutes.
# (7) Detect the assay plate (Ex = 320, Em1 =665 and Em2 620) in a ViewLux plate reader.
# inositol monophosphatase, IMPase, IMPase inhibitor, lithium, bipolar disorder, IP-One, HTRF, qHTS, NIH roadmap, NCGC
# Note: In the gene ID and protein GI references for this assay, rat IMPase is referenced instead of hampster as hamster accession numbers were not available.
# Inositol monophosphatase 1 (Rattus norvegicus), sequence (P97697 whole entry, looked up): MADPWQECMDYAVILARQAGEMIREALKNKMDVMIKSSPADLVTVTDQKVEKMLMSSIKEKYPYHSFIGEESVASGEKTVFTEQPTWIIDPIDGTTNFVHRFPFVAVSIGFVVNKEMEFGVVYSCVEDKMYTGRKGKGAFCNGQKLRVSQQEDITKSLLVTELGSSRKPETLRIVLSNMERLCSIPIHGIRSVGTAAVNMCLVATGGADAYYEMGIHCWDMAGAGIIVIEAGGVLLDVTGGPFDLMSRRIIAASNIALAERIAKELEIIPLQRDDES
row,SMILES,outcome
1,CCOc1ccc(S(=O)(=O)N(CC(=O)NCCSCc2ccc(C)cc2)c2ccccc2)cc1,inactive
2,Cc1ccc(C)c(N2CCN(Cc3nnc(-c4ccccc4)o3)CC2)c1,inactive
3,COC(=O)Cc1ccc(NC(=S)NCc2ccc(Cl)cc2)cc1,inactive
4,CCOc1cccc2c1N[C@@H](c1ccc(C(=O)O)cc1)[C@H]1CC=C[C@@H]21,inactive
5,NC(=S)N/N=C/c1coc2cc(Cl)ccc2c1=O,inactive
6,CCc1ccc2oc(-c3ccc(NC(=O)c4cc5ccccc5o4)cc3)nc2c1,inactive
7,CCOc1ccc(C2CC(=O)c3c([nH]c(C(=O)OCc4ccccc4)c3C)C2)cc1 (stereo unspecified),inactive
8,Cc1ccc(C)c(NC(=O)C(OC(=O)c2ccc(C)s2)c2ccccc2)c1 (stereo unspecified),inactive
9,CCOc1ccc(NC(=O)c2c(NC(=O)Cc3ccccc3)sc3c2CCC(C)C3)cc1 (stereo unspecified),inactive
10,Cc1ccc(NC(=O)C(=O)NCc2ccc(/C=N/NC(=O)c3c(C)nc4cc(C)ccn34)o2)cc1,inactive
11,Cc1ccc(C)c(OCC(=O)Nc2sc3c(c2C#N)CCCC3)c1C,inactive
12,Cc1nc(SCC(=O)Nc2ccc(C(=O)O)cc2)n[nH]1,inactive
13,CCOC(=O)c1c(NC(=S)NC(=O)/C=C/c2cccs2)sc(C)c1C,inactive
14,CCCOC(=O)c1c(NC(=O)c2cc3nc(-c4ccc(OC)cc4)cc(C(F)(F)F)n3n2)sc2c1CCCC2,inactive
15,Cc1cccc(-c2nnc(SCC(=O)N3CCCc4ccccc43)o2)c1,inactive
16,CCOC(=O)/C(C#N)=C/c1ccc(N2CCN(Cc3ccccc3)CC2)cc1,inactive
17,CCOc1ccc(S(=O)(=O)Nc2ccc3oc4c(c3c2)CC(C)CC4)cc1 (stereo unspecified),inactive
18,Cc1ccc(CSCC(N)C(=O)O)cc1 (stereo unspecified),inactive
19,CCC1=Nc2cc(C(=O)NCC(C)c3ccccc3)ccc2Sc2ccc(C)cc21 (stereo unspecified),inactive
20,CCOC(=O)c1ccc(NC(=O)c2ncn(-c3ccccc3)n2)cc1,inactive
21,COCCNC(=O)c1ccc(N2CCC3(CC2)OCCO3)c([N+](=O)[O-])c1,inactive
22,O=C(Nc1ccc2oc(-c3ccc(O)c(Br)c3)nc2c1)c1cc2ccccc2o1,inactive
23,Cc1c(NS(=O)(=O)c2ccc(NC3CCCC3)c([N+](=O)[O-])c2)c(=O)n(-c2ccccc2)n1C,inactive
24,O=C(CCS(=O)(=O)c1cc(Br)cc2c1N(C(=O)C1CC1)CC2)Nc1ccc(Br)cc1F,inactive
25,COc1ccc(OC)c(/C=C/C(=O)OCC(=O)Nc2ccc3c(c2)OCCO3)c1,inactive
26,COc1cccc(N=C2SC(C(=O)Nc3cccc(Cl)c3)CC(=O)N2C)c1 (stereo unspecified),inactive

row,SMILES,outcome
1,COc1ccc([N+](=O)[O-])cc1NC(=O)c1ccc(N(Cc2ccccc2C)S(C)(=O)=O)cc1,inactive
2,CC1=C(C(=O)Nc2ccccc2)C(c2ccc(C)cc2)n2nc(SCc3ccccc3C)nc2N1 (stereo unspecified),inactive
3,FC(F)(F)c1cc(Nc2nc3ccccc3c3nncn23)ccc1Cl,inactive
4,CCCSc1nc2sc3c(c2c(=O)n1-c1cccc(Br)c1)CC(C)(C)OC3,inactive
5,COc1cccc(OCCn2c(-c3ccc(Br)cc3)nc3ccccc3c2=O)c1,inactive
6,CCOC(=O)c1c(N)n(-c2cccc(C)c2C)c2nc3ccccc3nc12,inactive
7,Cc1ccc(NC(=O)c2sc3nc(N)c(C#N)cc3c2N)cc1,inactive
8,Cc1ccc2nc(-c3ccc(C)c(NC(=O)Cc4ccccc4)c3)oc2c1,inactive
9,CN(Cc1ccccc1)C(=O)CCS(=O)(=O)c1cc(Br)cc2c1N(C(=O)C1CC1)CC2,inactive
10,COC(=O)c1ccc(OCC(O)CN(CCO)CC(O)Cn2ccc3ccccc32)cc1 (stereo unspecified),inactive
11,COc1cccc(C(=O)NC2(C(F)(F)F)C(=O)Nc3c2c(=O)[nH]c(=O)n3-c2ccc(C)cc2)c1 (stereo unspecified),inactive
12,COC(=O)c1c(NC(=O)C(C)Oc2ccc(Cl)c(C)c2)sc(C)c1C (stereo unspecified),inactive
13,O=C(NCCCN1CCN(c2cccc(Cl)c2)CC1)c1nnc(Cc2ccc(F)cc2Cl)o1,inactive
14,CCC(=O)NCc1cc(-c2nn(C)c(=O)c3ccccc23)ccc1OC,inactive
15,CCCn1c(C)cc(/C=C(\C#N)C(=O)OCC(=O)Nc2cc(OC)c(OC)c(OC)c2)c1C,inactive
16,COc1ccc2nc(SCc3ccccc3)nc(C)c2c1,inactive
17,COc1ccc(-c2cc(C(F)(F)F)nc(SCC(=O)N(C)Cc3ccccc3)n2)cc1OC,inactive
18,O=C(COC(=O)c1cc([N+](=O)[O-])ccc1NCc1ccccc1)NC1CCCCC1,inactive
19,CCCn1c(=N)n(CC(O)COc2ccccc2OC)c2ccccc21 (stereo unspecified),inactive
20,COc1cccc(-c2nnc(SCC(=O)N3CCC(C)CC3)o2)c1,inactive
21,Cc1cc(C)cc(NC(c2nnc(-c3cccc(F)c3)o2)c2ccc(F)cc2Cl)c1 (stereo unspecified),inactive
22,CCn1c2ccccc2c2cc(NC(=O)COc3ccc(C)cc3C)ccc21,inactive
23,Cc1cccc(N2CCN(C(=O)c3ccc(Nc4nc5ccccc5n5nnnc45)cc3)CC2)c1C,inactive
24,O=C(Nc1ccc(Oc2ccccc2)cc1)C1CCN(S(=O)(=O)c2ccc(Cl)cc2)CC1,inactive
25,CCOC(=O)c1cnc2c(C)cc(Cl)cc2c1NCCc1ccc(OC)c(OC)c1,inactive
